Results published in PubChem BioAssay (EPA / NIEHS).
Results filed as inconclusive are left out. Calls of active or inactive are those of the source. The calls were made as follows: active = hit-call score of the fitted dose curve at least 0.9, where 1 is the maximum; inconclusive = response in the unintended direction; inactive = score below 0.9.

Assay: Tanguay_ZF_120hpf_TRUN_legacy: (Legacy) Oregon State University Tanguay Lab 120 Hour Post-fertilization zebrafish Assay for Truncated Body (AID 2283655)
Description: Tanguay_ZF_120hpf_legacy is a whole embryo, multiplexed endpoint assay using zebrafish larvae exposed for 120 hours post fertilization on a 96-well plate.Tanguay_ZF_120hpf_TRUN_legacy is one of one assay component(s) measured or calculated from the Tanguay_ZF_120hpf_legacy assay. It is designed to make measurements of zebrafish development as detected with brightfield microscopy of developing zebrafish embryos.Data from the assay component Tanguay_ZF_120hpf_TRUN_legacy was analyzed into 1 assay endpoints. This assay endpoint, Tanguay_ZF_120hpf_TRUN_legacy, was analyzed in the positive analysis fitting direction relative to DMSO as the negative control and baseline of activity. Using a type of morphology reporter, gain-of-signal activity can be used to understand changes in developmentals as they relate to the whole embryo. To generalize the intended target to other relatable targets, this assay endpoint is annotated to the zebrafish development intended target family, where the subfamily is embryonic morphogenesis.
Zebrafish husbandry: Tropical 5D wild-type adult zebrafish were housed in at an approximate density of 1000 per 100 gallon tank at the Sinnhuber Aquatic Research Laboratory, Oregon State University, Corvallis, OR. Each tank was kept at standard laboratory conditions of 28C on a 14-h light/10-h dark photoperiod in fish water consisting of reverse osmosis water supplemented with a commercially available salt (Instant Ocean). Spawning funnels were placed into the tanks the night prior, and embryos were collected and staged. To increase bioavailability, the chorion was enzymatically removed using pronase (63.6mg/ml, >/= 3.5U/mg, Sigma-Aldrich: P5147) at 4 hours post fertilization (hpf) using a custom automated dechorionator.Chemical exposures: Six hpf dechorionated embryos were placed 1 embryo per well in a 96-well plate prefilled with 90 ul of EM using automated embryo placement systems (AEPS). Ten microliters of each row of dilution plate 2 was added to 2 exposure plates. The final DMSO concentration used was 0.64% (vol/vol). Thirty-two embryos were also exposed to 5uM trimethyltin chloride (positive control). Plates were sealed to prevent evaporation and foil covered to reduce light exposure and kept in a 28C incubator. Embryos were statically exposed until 120 hpf. At 24 hpf, embryos were assessed for photomotor response using a custom photomotor response analysis tool (PRAT) and for developmental toxicity endpoints (MO24: mortality at 24 hpf, DP: developmental progression, SM: spontaneous movement, and NC: notochord distortion). At 120 hpf, locomotor activity was measured using Viewpoint Zebralab and assessed for 18 endpoints. Zebrafish acquisition and analysis program (ZAAP), a custom program designed to inventory, acquire, and manage zebrafish data, was used to collect developmental endpoints as either present or absent (i.e., binary responses were recorded). If mortality occurred for an embryo (at either 24 or 120 hpf), the non-mortality endpoints were not measured.

Row | Compound | outcome
1 | Oc1cc(Cl)c(Cl)cc1Cl | inactive
2 | Oc1c(Cl)cc(Cl)cc1Cl | inactive
3 | Clc1cccc(Cl)c1 | inactive
4 | O=C(N[C@H]1CN2CCC1CC2)c1ccc2c(c1)OCCO2 | inactive
5 | Cc1cc(C)cc(C)c1 | inactive
6 | CN(C)C(=S)S | inactive
7 | OCCN(CCO)CCO | inactive
8 | Clc1cccc(Cl)c1Cl | inactive
9 | CCCCCCCCCCCCc1cccc(S(=O)(=O)O)c1 | inactive
10 | CC(C)(C)c1ccccc1O | inactive
11 | O=C(O)C1(c2ccc3c(c2)OC[C@H](Cc2ccc(-c4ccccc4)cc2)[C@H]3O)CCCC1 | inactive
